From PubChem BioAssay (NCI) come the findings set out here.

The structures appear in SMILES notation. About 79,000 compounds went through this panel and 15% of them were active in at least one assay; those are over-represented in the sample as a whole. Unmarked numbers belong to inactive results. Rule as the data show it: active = growth inhibition above about 70%; inactive = the rest.

The assay can be described thus: NCI Yeast Anticancer Drug Screen. Data for the sgs1 mgt1 strain (AID 161).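 Also: 0% = growth of cultures given vehicle only.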 The note with it: S. cerevisiae sgs1 mgt1 strain, at 50.0 µM, stronger effect = higher value. Summed up:
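Growth of a repair-deficient yeast mutant was monitored after compound treatment and expressed as inhibition relative to vehicle-treated cultures.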
As to `Cn1c(=O)c(N=Nc2c(=O)n(C)c(=O)n3c2[nH]c2ccccc23)c2[nH]c3ccccc3n2c1=O`, the growth inhibition is 7.4%.
For the compound `CCCCC(CC)CN(CC(CC)CCCC)C(=O)C(C)OC(=O)C(CC)CCCC` (stereo not given), the growth inhibition is 18%.
Take `CC1CN(CCO)C(C)(C)C1` (stereo not given): the growth inhibition was -6.3%.
For the compound `CC1NCCC(CC(=O)O)C1CC(=O)O` (stereo not given), the growth inhibition was 1.75%.
As to `CCOC(=O)C(Cc1ccccc1)NC(=O)c1[nH]cnc1/N=N/N(C)C` (stereo not given), the growth inhibition is -29.4%.
On to `CCN(CC)CCOC(C)=O`, for which the growth inhibition is -19.4%.
Consider `Cc1ccc(S(=O)(=O)OCC2=C(COS(=O)(=O)c3ccc(C)cc3)C3c4ccccc4C2c2ccccc23)cc1`, for which the growth inhibition is 1.55%.
On to `CC1=C(C(=O)NCc2ccccc2)C(c2ccc([N+](=O)[O-])cc2)C(C(=O)NCc2ccccc2)=C(C)N1`, for which the growth inhibition was 1.5%.
Take `O=C(OCCOc1ccc(Cl)cc1Cl)c1ccccc1O`: the growth inhibition is -1.85%.
Regarding `Clc1ccccc1C=Nc1ccccc1`, the growth inhibition was 30.7%.
For the compound `COc1ccc(/C(C)=N/NC(=O)CC(=O)N(C(=O)c2ccccc2)c2ccc(C)cc2)cc1`, the growth inhibition was -6.5%.
As for `Cc1nc(N)[nH]c(=O)c1CCCNc1ccc(CCCCCCC2(CCl)OCCO2)cc1`, the growth inhibition was 1.45%.
On to `COC(=O)CC1C(OC)OC23CCC1C2(C)CCC1C3CCC2CC(OC(C)=O)CCC21C` (stereo not given), for which the growth inhibition is 13.8%.
Regarding `O=C(CC(C(=O)c1cccs1)c1cccs1)c1ccsc1` (stereo not given), the growth inhibition is 10.6%.
In the case of `N#CCCCNc1ccccc1`, the growth inhibition was -28.4%.
In the case of `CCCC(C)C(=O)OC1CCCCC1C` (stereo not given), the growth inhibition is -7.85%.
As for `O=C(Nc1ccccc1[N+](=O)[O-])Oc1ccc(-c2ccccc2)cc1`, the growth inhibition was 9.05%.
For `CCCCCCCCCCCC(=O)CCCCCCCCCCC`, the growth inhibition is 2.75%.
On to `C=CC(=O)OCC(C)(C)COC(=O)C=C`, for which the growth inhibition is -16.7%.
Take `Nc1nnnn1C1CCCCC1`: the growth inhibition was -4.65%.
In the case of `Cc1c(C)c(C(=O)O)c(C)c(C)c1C(=O)O`, the growth inhibition is 17.9%.
Regarding `NC(N)=NC(N)=NCc1ccccc1`, the growth inhibition was 4.3%.
Take `Nc1nnc(-c2ccccc2)s1`: the growth inhibition was 2.2%.
As for `CCN(CC)CCOC(=O)Cc1ccccc1`, the growth inhibition was 19.9%.
Turning to `C[n+]1ccc(/C=C/c2ccc(O)c3ncccc23)c2cccc(O)c21`, the growth inhibition was 37.9%.
On to `Cn1c([N+](=O)[O-])cnc1COc1ccc(NC(=O)CN2CCOCC2)cc1`, for which the growth inhibition was 19.9%.
On to `CCC(=O)CC(=O)C(=O)OC`, for which the growth inhibition is -8.45%.
Consider `Nc1ccccc1SC1CC(=O)N(c2ccc(Br)cc2)C1=O` (stereo not given), for which the growth inhibition was 2.75%.
Consider `CCN(CC)c1nc2ccccc2o1`, for which the growth inhibition is 3.7%.
Consider `CC(C(=O)O)N(CCC#N)CCC#N` (stereo not given), for which the growth inhibition was -0.5%.
Take `COC(=O)CCNC(=O)c1ccccc1`: the growth inhibition is -4.75%.
As for `COc1cc(C=O)c(-c2cc(OC)c(OC)cc2C=O)cc1OC`, the growth inhibition is -8.8%.
For the compound `CN(C)c1c(F)c(F)c(N=Nc2ccccc2)c(F)c1F`, the growth inhibition is 1.15%.
Consider `Nc1nc2c(c(-c3nc(N)nc4c3CCC4)n1)CCC2`, for which the growth inhibition was 11.6%.
Turning to `CC1=C(C(=O)CC(=O)C(=O)Nc2cccc(Cl)c2C)Sc2ccccc2N1`, the growth inhibition is -31.4%.
In the case of `CC(=O)Nc1ccc(F)cc1` it was -5.3%.
In the case of `O=C(O)C1CCC1C(=O)O` (stereo not given), the growth inhibition was -23.5%.
On to `CC(C)CC(O)C(CC(=O)Nc1ccccc1)S(=O)(=O)c1ccccc1` (stereo not given), for which the growth inhibition is -6.3%.
Consider `Oc1cc(N2CCCC2)ccc1/C=N/N1C(=S)N(c2ccccc2)C(=Nc2ccccc2)C1=Nc1ccccc1`, for which the growth inhibition is -1.3%.
On to `CN1CCCN(C)CCCN(C)CCCN(C)CCC1`, for which the growth inhibition is 7.6%.
